Test results reported in publication PMC5540273 (PLoS ONE, 2017).
Where two headings read alike, the source gives them in different places.

What was measured:
NEK11 = details: concentration: 1 μM, replicates: in singlicate; n = 1
NEK1 = details: concentration: 1 μM, replicates: in singlicate; n = 1
NEK2 = details: concentration: 1 μM, replicates: in singlicate; n = 1
NEK3 = details: concentration: 1 μM, replicates: in singlicate; n = 1
NEK4 = details: concentration: 1 μM, replicates: in singlicate; n = 1
NEK5 = details: concentration: 1 μM, replicates: in singlicate; n = 1
NEK6 = details: concentration: 1 μM, replicates: in singlicate; n = 1
NEK7 = details: concentration: 1 μM, replicates: in singlicate; n = 1
NEK9 = details: concentration: 1 μM, replicates: in singlicate; n = 1
NIK = test system: T1, NIK; details: concentration: 1 μM, replicates: in singlicate; n = 1
T1 construct: gene MAP3K14

NIM1 = test system: T2, NIM1; details: concentration: 1 μM, replicates: in singlicate; n = 1
T2 construct: gene MGC42105

NLK = details: concentration: 1 μM, replicates: in singlicate; n = 1
OSR1 = test system: T3, OSR1; details: concentration: 1 μM, replicates: in singlicate; n = 1
T3 construct: gene OXSR1

PAK1 = details: concentration: 1 μM, replicates: in singlicate; n = 1
PAK2 = details: concentration: 1 μM, replicates: in singlicate; n = 1
PAK3 = details: concentration: 1 μM, replicates: in singlicate; n = 1
PAK4 = details: n = 1
PAK6 = details: concentration: 1 μM, replicates: in singlicate; n = 1
PAK7 = details: concentration: 1 μM, replicates: in singlicate; n = 1
PCTK1 = test system: T4, PCTK1; details: concentration: 1 μM, replicates: in singlicate; n = 1
T4 construct: gene CDK16

[1] = concentration: 1 μM, replicates: in singlicate
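Note: KINOMEscan kinase panel screen.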

CCn1cnc2c(NCc3ccccc3)ncnc21 [SKF-96418]
%Inh (NEK11): 0% | %Inh (NEK1): 0% | %Inh (NEK2): 0% | %Inh (NEK3): 24% | %Inh (NEK4): 0% | %Inh (NEK5): 0% | %Inh (NEK6): 0% | %Inh (NEK7): 0% | %Inh (NEK9): 0% | %Inh (NIK): 32% | %Inh (NIM1): 17% | %Inh (NLK): 0% | %Inh (OSR1): 0% | %Inh (PAK1): 11% | %Inh (PAK2): 42% | %Inh (PAK3): 0% | %Inh (PAK4; [1]): 0% | %Inh (PAK6): 0% | %Inh (PAK7): 0% | %Inh (PCTK1): 0%

O=C1NC(=O)C(c2ccccc2Cl)=C1Nc1cccc(Cl)c1 [SB-342409]
%Inh (NEK11): 0% | %Inh (NEK1): 5% | %Inh (NEK2): 10% | %Inh (NEK3): 56% | %Inh (NEK4): 11% | %Inh (NEK5): 7% | %Inh (NEK6): 1% | %Inh (NEK7): 16% | %Inh (NEK9): 20% | %Inh (NIK): 0% | %Inh (NIM1): 4% | %Inh (NLK): 22% | %Inh (OSR1): 2% | %Inh (PAK1): 24% | %Inh (PAK2): 17% | %Inh (PAK3): 0% | %Inh (PAK4; [1]): 0% | %Inh (PAK6): 7% | %Inh (PAK7): 0% | %Inh (PCTK1): 34%

Cl.O=C(Nc1ccc(Oc2ccc3[nH]c(NC(=O)c4ccco4)nc3c2)cc1)Nc1cc(C(F)(F)F)ccc1F [GW683134]
%Inh (NEK11): 0% | %Inh (NEK1): 0% | %Inh (NEK2): 2% | %Inh (NEK3): 0% | %Inh (NEK4): 0% | %Inh (NEK5): 0% | %Inh (NEK6): 0% | %Inh (NEK7): 0% | %Inh (NEK9): 79% | %Inh (NIK): 13% | %Inh (NIM1): 4% | %Inh (NLK): 6% | %Inh (OSR1): 8% | %Inh (PAK1): 0% | %Inh (PAK2): 0% | %Inh (PAK3): 59% | %Inh (PAK4; [1]): 0% | %Inh (PAK6): 0% | %Inh (PAK7): 0% | %Inh (PCTK1): 7%

COC(=O)Nc1nc2ccc(Oc3ccc(NC(=O)Nc4cc(C(F)(F)F)ccc4F)cc3)cc2[nH]1.Cl [GW654607]
%Inh (NEK11): 0% | %Inh (NEK1): 0% | %Inh (NEK2): 0% | %Inh (NEK3): 0% | %Inh (NEK4): 0% | %Inh (NEK5): 13% | %Inh (NEK6): 0% | %Inh (NEK7): 19% | %Inh (NEK9): 57% | %Inh (NIK): 60% | %Inh (NIM1): 0% | %Inh (NLK): 34% | %Inh (OSR1): 15% | %Inh (PAK1): 0% | %Inh (PAK2): 0% | %Inh (PAK3): 22% | %Inh (PAK4; [1]): 0% | %Inh (PAK6): 0% | %Inh (PAK7): 0% | %Inh (PCTK1): 4%

CN(C)CCOc1ccc(-c2cc(-c3ccc(Cl)c(O)c3)c(-c3ccncc3)[nH]2)cc1.Cl.Cl [SB-684387]
%Inh (NEK11): 38% | %Inh (NEK1): 9% | %Inh (NEK2): 14% | %Inh (NEK3): 2% | %Inh (NEK4): 0% | %Inh (NEK5): 22% | %Inh (NEK6): 0% | %Inh (NEK7): 0% | %Inh (NEK9): 17% | %Inh (NIK): 0% | %Inh (NIM1): 40% | %Inh (NLK): 66% | %Inh (OSR1): 7% | %Inh (PAK1): 8% | %Inh (PAK2): 6% | %Inh (PAK3): 0% | %Inh (PAK4; [1]): 0% | %Inh (PAK6): 0% | %Inh (PAK7): 20% | %Inh (PCTK1): 1%

COc1cc(Nc2ccnc3cc(-c4ccncc4)ccc23)cc(OC)c1OC.Cl [GW494610]
%Inh (NEK11): 8% | %Inh (NEK1): 0% | %Inh (NEK2): 0% | %Inh (NEK3): 0% | %Inh (NEK4): 0% | %Inh (NEK5): 5% | %Inh (NEK6): 1% | %Inh (NEK7): 0% | %Inh (NEK9): 4% | %Inh (NIK): 0% | %Inh (NIM1): 23% | %Inh (NLK): 92.8% | %Inh (OSR1): 100% | %Inh (PAK1): 0% | %Inh (PAK2): 0% | %Inh (PAK3): 0% | %Inh (PAK4; [1]): 0% | %Inh (PAK6): 0% | %Inh (PAK7): 0% | %Inh (PCTK1): 0%

Cc1ccc(NC(=O)c2ccnc(N3CCCCC3)c2)cc1-c1ccc(C(=O)NCC2CC2)cc1 [GW775610]
%Inh (NEK11): 0% | %Inh (NEK1): 0% | %Inh (NEK2): 0% | %Inh (NEK3): 4% | %Inh (NEK4): 0% | %Inh (NEK5): 0% | %Inh (NEK6): 0% | %Inh (NEK7): 8% | %Inh (NEK9): 20% | %Inh (NIK): 15% | %Inh (NIM1): 8% | %Inh (NLK): 15% | %Inh (OSR1): 0% | %Inh (PAK1): 0% | %Inh (PAK2): 0% | %Inh (PAK3): 15% | %Inh (PAK4; [1]): 17% | %Inh (PAK6): 0% | %Inh (PAK7): 0% | %Inh (PCTK1): 73%

CC(C)(C)c1ccc(C(=O)Nc2cn3cc(-n4ccnc4)ccc3n2)cc1
%Inh (NEK11): 0% | %Inh (NEK1): 0% | %Inh (NEK2): 0% | %Inh (NEK3): 35% | %Inh (NEK4): 0% | %Inh (NEK5): 13% | %Inh (NEK6): 2% | %Inh (NEK7): 0% | %Inh (NEK9): 3% | %Inh (NIK): 0% | %Inh (NIM1): 3% | %Inh (NLK): 0% | %Inh (OSR1): 0% | %Inh (PAK1): 30% | %Inh (PAK2): 42% | %Inh (PAK3): 20% | %Inh (PAK4; [1]): 10% | %Inh (PAK6): 6% | %Inh (PAK7): 0% | %Inh (PCTK1): 6%

Cc1cccc(Nc2nc(N[C@H]3CCCC[C@H]3N)ncc2C(N)=O)c1.Cl [GSK986310]
%Inh (NEK11): 0% | %Inh (NEK1): 2% | %Inh (NEK2): 15% | %Inh (NEK3): 19% | %Inh (NEK4): 24% | %Inh (NEK5): 13% | %Inh (NEK6): 10% | %Inh (NEK7): 8% | %Inh (NEK9): 25% | %Inh (NIK): 23% | %Inh (NIM1): 18% | %Inh (NLK): 27% | %Inh (OSR1): 33% | %Inh (PAK1): 40% | %Inh (PAK2): 70% | %Inh (PAK3): 55% | %Inh (PAK4; 1 µM): 95.4% | %Inh (PAK6): 89% | %Inh (PAK7): 99.5% | %Inh (PCTK1): 10%
